Out of some 310,000 compounds screened, about 14,000 (4.5%) showed an effect of 50% or more. The effect is printed as a negative number. This is one part of a sample in which strong results are shown more often than they occur.
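Also: peak tail current of the secondary pulse compared with the same well before compound.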

This assay deals with human ether-à-go-go-related gene (hERG) potassium channel (human, UniProt Q12809). Briefly: primary screen, population patch clamp on CHO cells stably expressing hERG; higher = less effect of the substance.
Chain of human ether-à-go-go-related gene (hERG) potassium channel (Q12809 whole entry, looked up): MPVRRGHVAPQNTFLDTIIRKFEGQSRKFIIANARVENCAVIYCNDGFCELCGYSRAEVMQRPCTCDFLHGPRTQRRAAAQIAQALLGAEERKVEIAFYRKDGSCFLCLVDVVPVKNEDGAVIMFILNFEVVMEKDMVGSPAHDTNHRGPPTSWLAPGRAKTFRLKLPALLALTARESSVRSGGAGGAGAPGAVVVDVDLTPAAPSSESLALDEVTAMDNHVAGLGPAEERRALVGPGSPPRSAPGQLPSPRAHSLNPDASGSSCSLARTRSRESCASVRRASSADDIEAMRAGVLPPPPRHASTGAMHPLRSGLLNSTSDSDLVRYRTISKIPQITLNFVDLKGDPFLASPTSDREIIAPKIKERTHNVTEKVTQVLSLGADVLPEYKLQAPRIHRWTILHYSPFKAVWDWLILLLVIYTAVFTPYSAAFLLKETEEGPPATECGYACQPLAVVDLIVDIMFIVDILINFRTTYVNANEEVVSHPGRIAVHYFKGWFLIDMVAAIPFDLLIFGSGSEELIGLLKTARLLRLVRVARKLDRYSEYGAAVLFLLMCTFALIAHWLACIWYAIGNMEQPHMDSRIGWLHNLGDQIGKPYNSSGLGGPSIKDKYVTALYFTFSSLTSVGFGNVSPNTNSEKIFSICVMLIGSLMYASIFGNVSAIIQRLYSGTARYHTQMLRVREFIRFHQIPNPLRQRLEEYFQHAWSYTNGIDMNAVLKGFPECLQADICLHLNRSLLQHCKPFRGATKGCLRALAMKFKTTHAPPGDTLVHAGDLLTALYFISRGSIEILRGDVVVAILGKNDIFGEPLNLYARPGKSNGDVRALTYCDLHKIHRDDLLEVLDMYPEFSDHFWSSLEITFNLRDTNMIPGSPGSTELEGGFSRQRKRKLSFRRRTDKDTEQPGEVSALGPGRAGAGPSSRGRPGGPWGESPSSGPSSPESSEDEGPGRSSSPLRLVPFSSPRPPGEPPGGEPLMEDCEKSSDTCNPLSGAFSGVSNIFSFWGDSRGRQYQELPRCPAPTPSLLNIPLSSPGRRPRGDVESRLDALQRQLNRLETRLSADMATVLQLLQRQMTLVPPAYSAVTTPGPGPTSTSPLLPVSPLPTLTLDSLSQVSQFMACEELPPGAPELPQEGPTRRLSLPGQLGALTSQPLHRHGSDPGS
Regarding `CSc1sc(C(=O)N2CCCCC2)c(-c2cccs2)c1C#N`, the “hERG current change (%, negative = inhibition) at 10uM” value is reported as -27.7%.
In the case of `CC(C)NCCOCCSc1ccc(Cl)cc1.O=C(O)C(=O)O`, the “hERG current change (%, negative = inhibition) at 10uM” value is given as -30.2%.
Turning to `CNC(=O)CN(c1cc(C)ccc1OC)S(=O)(=O)c1ccc(C)cc1`, the “hERG current change (%, negative = inhibition) at 10uM” value is -0.703%.
On to `Cc1ccc(OC(C)C(=O)N2CC(=O)Nc3ccccc32)cc1` (centres unmarked), for which the “hERG current change (%, negative = inhibition) at 10uM” value was -67.7%.
Turning to `NS(=O)(=O)c1cccc(-n2cnnn2)c1`, the “hERG current change (%, negative = inhibition) at 10uM” value is -6.93%.
For `CC(C)CCCN1C(N(C)C)=NC[C@@H]1Cc1ccccc1`, the “hERG current change (%, negative = inhibition) at 10uM” value is given as -24.9%.
The value for `O=C(CN1CCN(S(=O)(=O)c2ccccc2)CC1)N1CCCCC1` was 10.8%; that for `COc1cccc(C(=O)N2CCN(Cc3cc(Br)ccc3OC)CC2)c1.O=C(O)C(=O)O` was -51.8%.
As for `Cc1cc(C)c(C#N)c(Nc2ccccc2C)n1`, the “hERG current change (%, negative = inhibition) at 10uM” value stood at 12.4%.
Turning to `O=C(COc1ccccc1[N+](=O)[O-])N(Cc1cccc(Br)c1)C1CCS(=O)(=O)C1` (centres unmarked), the “hERG current change (%, negative = inhibition) at 10uM” value is recorded as -57.8%.
The value for `Cc1oc(-c2ccc(-c3ccccc3)cc2)nc1CN(C)C1CCOC1` (centres unmarked) was -55.8%.
Consider `CCOC(=O)c1[nH]c2ccc(OC)cc2c1NC(=O)CCN1CCSCC1`, for which the “hERG current change (%, negative = inhibition) at 10uM” value was -5.8%.
Turning to `CC12CCC(=O)N1C(C(=O)Nc1nc(-c3ccccc3Cl)cs1)CS2` (centres unmarked), the “hERG current change (%, negative = inhibition) at 10uM” value was found to be -6.16%.
Consider `COc1ccc(C(CC(=O)N2CCCCC2)c2c(OC)cc(OC)c3c(-c4ccccc4)cc(=O)oc23)cc1` (centres unmarked), for which the “hERG current change (%, negative = inhibition) at 10uM” value stood at 0.849%.
On to `CCCCn1nnc(NC(=O)c2ccc(-c3ccccc3[N+](=O)[O-])o2)n1`, for which the “hERG current change (%, negative = inhibition) at 10uM” value is given as -14.2%.
Take `Cc1cc(C)c(CN2CCC(n3nccc3NC(=O)CCOc3ccccc3)CC2)cc1C`: the “hERG current change (%, negative = inhibition) at 10uM” value is -26.1%.
Turning to `O=C(Nc1ccc2c(c1)OCO2)N1CCCc2ccccc21`, the “hERG current change (%, negative = inhibition) at 10uM” value is 11.7%.
Consider `CCOC(=O)c1c(-c2ccccc2)csc1NC(=O)c1ccc(S(=O)(=O)N2CCOCC2)cc1`, for which the “hERG current change (%, negative = inhibition) at 10uM” value came out at 9.29%.
The result for `CCc1sc(C(=O)N2CCC3(CC2)OCCO3)cc1Br` reads -7.08%; that for `O=C(c1ccccc1Br)N1CCN(c2ccccn2)CC1`, 9.41%.
For `CCOc1ccc(NC(=O)[C@@H]2CCCN2C(=O)c2cccs2)cc1S(=O)(=O)N1CCCCC1`, the “hERG current change (%, negative = inhibition) at 10uM” value worked out at 10.5%.
The value for `CCOC(=O)c1cc(-c2ccccc2)n(CCC(=O)NC(C)CC)c1C` (centres unmarked) was -12.5%; that for `CCC(=O)N(CCc1ccccc1C)Cc1cc2cc3c(cc2[nH]c1=O)OCO3` was -3.05%.

(Values after PMC4336329 (PLoS ONE, 2015).)
